BAZ2B inh: inhibitors of human BAZ2B bromodomain; Q9UIF8; AlphaScreen BAZ2B-H3K14Ac peptide displacement; Potency, µM (series often up to 114 µM), without a hit: at the top dose activity change, negative = inhibition, most hits filed as inhibitors; hit rate 4.4% among 360,000; AID 504333; note: % is set by controls: 0 for no effect and ±100 for the full control effect; nearly all actives have a fitted effect of over 60% in size
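AlphaScreen displacement: compounds (up to 110uM) incubated 30 min at room temperature with a preformed 50 nM BAZ2B/50 nM biotinylated H3K14Ac peptide complex in PBS pH 7.4 with Tween-20. Donor and acceptor beads at 10 ug/mL final added, 20 min light-protected before reading.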
JMJD2A Tudor: JMJD2A Tudor domain (human) inhibition; hit rate 4.4% among 390,000; Potency, µM (top dose mostly 114 µM), for the others: at the highest dose activity change, negative = inhibition, hits mostly inhibitors; AID 504339; AlphaScreen JMJD2A-Tudor / H3K4me3 peptide binding; note: % is set by controls: 0 for no effect and ±100 for the full control effect; nearly all actives have a fitted effect of over 50% in size
PLK1 PBD inh: blocks phosphopeptide binding to human PLK1 polo-box domain. P53350. Plk1 PBD binding of FITC phosphopeptide, fluorescence polarization. Potency, µM, for inactives: max response, negative = inhibition, most hits filed as inhibitors. hit rate 2.8% among 360,000. AID 720504; note: series mostly up to about 57 µM; % is set by controls: 0 for no effect and ±100 for the full control effect; nearly all actives have a fitted effect of over 65% in size
HP1b chromo inh: inhibitors of HP1-beta chromodomain binding to methylated histone tails | P83916 | AlphaScreen HP1-beta / biotin-H3K9me3 peptide binding | Potency, µM (series often up to 114 µM), inactives show top-dose activity change, negative = inhibition, usual class: inhibitors | hit rate 0.56% among 390,000 | AID 540317; note: nearly all actives have a fitted effect of over 70% in size
Target sequence (P83916 whole entry, looked up): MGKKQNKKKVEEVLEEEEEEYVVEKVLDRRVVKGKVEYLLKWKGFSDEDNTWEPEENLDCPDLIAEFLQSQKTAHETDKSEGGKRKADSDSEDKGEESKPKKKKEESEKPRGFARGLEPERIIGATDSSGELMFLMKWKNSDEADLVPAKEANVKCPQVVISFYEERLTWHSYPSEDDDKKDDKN
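AlphaScreen: HP1-beta (50 nM) preformed 30 min with biotin-H3(1-18)K9me3 peptide (50 nM) in PBS pH 7.4, 0.01% Tween-20. Compound added for 30 min at RT, then streptavidin donor/nickel chelate acceptor beads (10 ug/mL) for 30 min.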
G9a inh: blocks human histone lysine methyltransferase G9a | Q96KQ7 | G9a H3K9 monomethylation, AlphaScreen, 2 h | Potency, µM (doses to about 102 µM), inactives show at the top dose activity, negative = inhibition, hits mostly inhibitors | hit rate 8.8% among 350,000; note: % is set by controls: 0 for no effect and ±100 for the full control effect; nearly all actives have a fitted effect of over 75% in size
Target sequence (Q96KQ7 913-1193 limits assumed): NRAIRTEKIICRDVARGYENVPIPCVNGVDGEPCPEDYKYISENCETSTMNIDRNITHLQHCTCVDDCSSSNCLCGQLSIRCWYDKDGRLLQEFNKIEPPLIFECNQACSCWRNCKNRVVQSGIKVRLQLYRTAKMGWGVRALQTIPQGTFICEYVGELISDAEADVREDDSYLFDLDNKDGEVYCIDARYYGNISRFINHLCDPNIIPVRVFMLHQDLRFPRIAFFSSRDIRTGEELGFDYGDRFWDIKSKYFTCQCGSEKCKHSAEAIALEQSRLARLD
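Signal arises when biotinylated H3K9 peptide, once monomethylated, bridges streptavidin donor and antibody-captured acceptor beads. Enzyme at 20 nM was preincubated 15 min with test compounds; peptide 500 nM and SAM 20 uM then reacted for 2 h.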
ALOX12 inh: inhibitors of human 12S-lipoxygenase ALOX12; hit rate 1.1% among 580,000; P18054; AID 1671190; purified 12hLO, xylenol orange hydroperoxide absorbance; Potency, µM (series often up to 108 µM), inactives show top-dose activity change, negative = inhibition, usual class: inhibitors; note: % is set by controls: 0 for no effect and ±100 for the full control effect
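Purified human 12hLO at 150 nM in 25 mM Hepes, 0.01% Triton X-100, pH 7.0, preincubated 15 min at room temperature with compound. Reaction started with 40 uM arachidonic acid, 30 min at room temperature. Hydroperoxide measured by Fe-xylenol orange, 573/405 nm absorbance ratio.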
Numbers without * were called inactive; ? = inconclusive; . = not tested or not shown; ! = a repeat was not active; [ ] = dose if it differs, or a comment. Compounds with a hit are over-represented: about 9% of the library has one in this group of screens. Calls come from the whole dose curve; as a rule, active = well fitted curve in the direction sought with a large enough effect; inconclusive = small, poorly fitted or top-dose-only effect, or another doubt; inactive = no such curve, though single readings can be large; an effect the other way counts as inactive or inconclusive. Potency is the fitted concentration of half-maximal effect.

SMILES | BAZ2B inh | JMJD2A Tudor | PLK1 PBD inh | HP1b chromo inh | G9a inh | ALOX12 inh
O=C(Cn1ccc(=O)[nH]c1=O)NCCO | -8.2% | -10.3% | -5.2% | 40.9% | 10.0% | 30.1%
CCc1ccc(NC(=O)c2cc3n(n2)CC(c2ccc4c(c2)OCO4)OC3)cc1 (configuration not stated) | . | . | . | . | . | 52.4%
O=C(NCCCN1CCOCC1)c1ccc2c(c1)N(Cc1ccc(F)cc1)CCS2 | ? | ? | -7.0% | 19.0% | 44.7µM* | -17.2%
S=C(NCc1ccccc1)NCc1ccc(CNC(=S)NCc2ccccc2)cc1 | -6.2% | -26.8% | -3.5% | -2.0% | 1.8%[59 µM] | 25.1µM*
Cc1ccc(C(=O)NC(=S)Nc2ccc(CN3CCOCC3)cc2)cc1 | -22.7% | -17.7% | -5.8% | -11.5% | -23.0% | 35.5µM*
COc1ccc(Sc2nc(-c3ccccn3)ncc2OC)cc1 | 28.2µM* | ? | -9.4% | 28.5% | -0.3% | -13.0%
COC(=O)C(N)Cc1ccc(O)cc1 (configuration not stated) | -24.6% | -3.0% | 3.1% | 21.7% | -40.6%[59 µM] | 0.0%
COC(=O)c1ccc(C(=O)OC)c(NC(=S)N2CCN(C)CC2)c1 | -13.4% | -6.8% | -8.0% | 41.5% | -33.3% | ?
COc1ccc(-c2cc(C(=O)OC(C)C(=O)Nc3c(C)n(C)n(-c4ccccc4)c3=O)c3ccccc3n2)cc1 (configuration not stated) | -2.1% | -8.4% | 4.9% | -5.2% | 22.3%[59 µM] | -19.6%
CN(CC(=O)Nc1ccc(N2CCOCC2)cc1)C(=O)CCc1ccccc1Cl | ? | -23.4% | ? | -14.3% | 25.1µM* | -12.5%
Cn1nccc1NC(=O)Nc1cccc([N+](=O)[O-])c1 | -12.4% | -19.5% | -3.6% | 20.5% | 0.1% | 0.0%
Cc1ccc(NC(=S)NCC2(C)CC(NC(=S)Nc3ccc(C)cc3C)CC(C)(C)C2)c(C)c1 (configuration not stated) | . | . | . | . | . | 7.08µM*
O=c1[nH]c(Nc2ccccc2)cc2ccccc12 | -6.4% | ? | ? | 15.4% | 24.6%[0.501 µM] | ?
S=C1NC2(CCCCC2)Nc2ccccc21 | ? | -16.8% | -13.4% | 6.8% | 44.7µM* | 0.0%
CCOC(=O)c1c(N)sc2c1CCC1C(=O)N(C3CCCCC3)C(=O)C21 (configuration not stated) | -6.4% | -24.7% | 18.9µM* | -26.0% | ? | ?
O=C(c1ccccc1)c1ccc(Cn2cc(CCCO)nn2)cc1 | -7.6%[57.1 µM] | -2.1% | 1.3% | 39.6% | ? | 18.4%
COCCN(C(=O)CSc1nnc(-c2ccc(C(C)(C)C)cc2)n1N)c1c(N)n(CC(C)C)c(=O)[nH]c1=O | 5.4% | -4.4% | -5.4% | 39.6% | 39.8µM* | 6.7%
COC(=O)c1ccccc1NC(=O)c1cc2ccccc2o1 | 1.2% | 24.7% | -10.7% | 74.0% | 24.8% | 1.4%
O=C(Nc1cccc(C(F)(F)F)c1)c1cccc(NC(=O)c2cnc3ccccc3n2)c1 | . | . | . | . | . | -2.0%
COc1ccc(C(O)Cn2ccsc2=NC(C)=O)cc1 (configuration not stated) | -29.0% | -3.2% | 4.2% | 48.0% | 50.1µM* | ?
O=C(N/N=C/c1ccoc1)c1ccc(Cl)cc1 | -34.7% | -15.8% | -10.5% | 14.5% | 44.7µM* | -10.2%
COCCN1C(=O)c2oc3ccc(C)cc3c(=O)c2C1c1ccc(C(=O)OC)cc1 (configuration not stated) | -21.2% | -6.5% | . | 22.7% | -31.4%[59 µM] | -19.3%
Cc1ccc(-n2c([S-])c(C(=O)NC(C)c3ccccc3)[n+]3ccccc23)cc1 (configuration not stated) | -18.4% | -34.7% | -19.8% | -4.3% | 39.8µM* | ?
Cc1ccc(NS(=O)(=O)c2ccc3c4c(cccc24)C(=O)N3)c(C)c1 | -29.7% | -35.3% | . | 4.4% | -8.1%[59 µM] | -13.5%
CC(C)COc1ccc(S(=O)(=O)NNC(=O)c2cc3ccccc3o2)cc1 | ? | -25.5% | 2.5% | 2.8% | 3.8%[59 µM] | 22.4µM*
SMILES | BAZ2B inh | JMJD2A Tudor | PLK1 PBD inh | HP1b chromo inh | G9a inh | ALOX12 inh
CCOc1ccc(NC2SC(=O)N(Cc3ccccc3)C2=O)cc1 (configuration not stated) | ? | ? | . | -20.5% | 11.2µM* | -4.2%
O=C(COc1ccccc1O)NNc1ccccc1 | -4.1% | 2.0% | -2.8% | 39.8% | 15.8µM* | -28.6%
Cc1ccc(CN2CCN(/N=C/c3ccccc3)CC2)cc1 | ? | ? | 0.7% | ? | ? | 0.0%
CC1=CC2=NC(=O)/C(=C\c3cccn3CCOc3cccc(C)c3)C(=N)N2O1 | -38.3% | ? | -3.8% | -23.3% | 2.6%[59 µM] | -19.6%
CCOc1ccc2nc(N(CCCN(C)C)C(=O)c3ccc(S(=O)(=O)N4CCc5ccccc5C4)cc3)sc2c1 | -21.6% | -9.0% | -3.1% | 49.5% | . | 449.8%
COC(=O)[C@]1(C)N[C@H](c2ccc(-c3ccc(OC)cc3)cc2)[C@@H]2C(=O)N(C)C(=O)[C@@H]21 | . | -20.7% | -10.3% | 56.6% | . | 0.6%
O=C(C(=O)N1CCN(c2ccccc2)CC1)c1c[nH]c2ccccc12 | ? | -28.5% | -4.6% | 2.8% | 16.6%[59 µM] | -9.6%
COC(Cc1ccccc1N1CCCC1=O)OC | ? | -2.8% | -5.9% | 33.7% | 56.2µM* | -2.0%
Cc1ncc([N+](=O)[O-])n1CCOC(=O)NC(NCc1cccnc1)C(Cl)(Cl)Cl (configuration not stated) | -1.1% | -27.5% | 26.7µM* | 15.9% | 10.7% | -7.4%
Nc1c2c(nc3sc4c(c13)CCCC4)CCCCCC2 | -1.9% | -24.7% | -13.2% | 21.9% | -5.2%[59 µM] | -1.6%
COc1ccc(S(=O)(=O)N2CCN(S(=O)(=O)c3ccc(C(F)(F)F)cc3)CC2)cc1C | -1.4% | -6.2% | -10.5% | 11.3% | ? | -11.2%
CC(Nc1nc(=S)nc(Nc2ccc(F)cc2)[nH]1)c1ccccc1 (configuration not stated) | -13.5% | -26.2% | 13.4µM* | -11.4% | . | ?
Cc1ccc(Sc2ccc(CN3CCCC3)cc2[N+](=O)[O-])cc1 | ? | 44.7µM* | -2.4% | ? | ? | ?
COc1ccc(NC2=CC(c3ccc(OC)cc3)N(c3ccc(OC)cc3)C2=O)cc1 (configuration not stated) | ? | ? | 23.8µM* | 1.8% | ? | -28.1%
C=CCNC(=O)c1ccccc1CCc1ccccc1 | -0.8% | -4.2% | 1.5% | 51.9% | 17.7% | -1.1%
N#Cc1ccc(CN2CCCc3ccccc32)cc1 | . | . | . | . | . | 99.0%
CC(C)CCNC(=O)[C@H](CC(C)C)NC(=O)[C@H]1O[C@@H]1C(=O)O | 1.5% | . | . | . | 35.5µM* | .
CC1(C)OC(=O)C(=CNCC(O)c2ccccc2)C(=O)O1 (configuration not stated) | 6.7% | -12.6% | -6.2% | 7.0% | 29.0%[12.7 µM] | 23.9%
COc1ccc(N2COC3c4cccc5cccc(c45)C32)cc1 (configuration not stated) | 44.7µM* | 63.1µM* | -2.9% | -38.1% | ? | ?
